Measured values taken from PubChem BioAssay (NCATS).
“And” between values parts separate entries of the source, which are not always exact repeats. Equal entries are not always repeated. Inconclusive results are not listed. The source holds several records for some structures; these can differ, active in one and inactive in another. The source made the active and inactive calls. Unless noted, the call rests on the fitted dose curve; in most records, active means well fitted curve in either direction with a large enough effect (not every such curve was filed as active); inconclusive means small, poorly fitted or top-dose-only effect, or another doubt; inactive means flat fitted curve, though single readings scatter.

Legend:
[1] = molecular target: Cytochrome P450 1A2 (Homo sapiens) (UniProt P05177); assay: p450-cyp1a2 (AID 410; calls by dose curve; further: potency means the concentration at half of the fitted maximal effect;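 on activity change, negative = inhibition: -100% = full effect of reference inhibitor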)
Sequence of Cytochrome P450 1A2 (Homo sapiens) (P05177 whole entry, looked up): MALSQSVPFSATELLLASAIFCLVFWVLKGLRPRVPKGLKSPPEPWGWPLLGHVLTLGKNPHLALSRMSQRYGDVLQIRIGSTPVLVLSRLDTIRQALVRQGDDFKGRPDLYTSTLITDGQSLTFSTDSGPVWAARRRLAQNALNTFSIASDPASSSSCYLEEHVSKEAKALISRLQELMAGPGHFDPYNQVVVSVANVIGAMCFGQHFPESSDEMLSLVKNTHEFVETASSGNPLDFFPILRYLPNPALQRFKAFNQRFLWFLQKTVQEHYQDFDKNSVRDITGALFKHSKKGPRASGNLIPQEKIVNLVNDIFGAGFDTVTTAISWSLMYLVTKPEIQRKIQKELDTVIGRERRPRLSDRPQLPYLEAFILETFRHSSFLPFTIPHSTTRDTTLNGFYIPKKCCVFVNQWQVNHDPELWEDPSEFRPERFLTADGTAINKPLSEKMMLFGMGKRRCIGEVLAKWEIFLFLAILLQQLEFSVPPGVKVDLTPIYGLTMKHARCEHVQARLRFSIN
Procedure, shortened: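 O-Demethylation of luciferin 6' methyl ether by human CYP1A2 is monitored as luciferase luminescence. Substrate sits at Km (100uM); enzyme is 20nM. Values are scaled to 57 uM furafylline as maximal inhibition.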

[2] = Stat Signaling Pathway (AID 446); details: ME-180 SIE beta-lactamase reporter, IL-6 stimulated, 5 h;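 further: ME-180 cervical cancer cells given 40 pM IL-6 alongside compound; SIE-controlled beta-lactamase reporter measured as 460/530 nm FRET emission ratio; on the % scale 0 is the no-effect control and ±100 the full control effect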
Procedure, shortened: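 Emission at 460 and 530 nm (excitation 405 nm) reports SIE-controlled beta-lactamase in ME-180 cells. Cells received compound with 40 pM IL-6 for 5 hrs at 37 C; data scaled between 300 pM IL-6 and 125 nM JAK-inhibitor controls.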

[3] = molecular target: Glucocorticoid receptor (Homo sapiens) (UniProt P04150); assay: GR-GFP Redistribution (AID 450;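 active means compounds whose dose series gives a full or clear partial fitted curve of increased nuclear translocation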; further: potency means the concentration at half of the fitted maximal effect); details: U2OS GR-GFP nuclear translocation, laser cytometry, 2 h
Sequence of Glucocorticoid receptor (Homo sapiens) (P04150 whole entry, looked up, the tested form may be a part): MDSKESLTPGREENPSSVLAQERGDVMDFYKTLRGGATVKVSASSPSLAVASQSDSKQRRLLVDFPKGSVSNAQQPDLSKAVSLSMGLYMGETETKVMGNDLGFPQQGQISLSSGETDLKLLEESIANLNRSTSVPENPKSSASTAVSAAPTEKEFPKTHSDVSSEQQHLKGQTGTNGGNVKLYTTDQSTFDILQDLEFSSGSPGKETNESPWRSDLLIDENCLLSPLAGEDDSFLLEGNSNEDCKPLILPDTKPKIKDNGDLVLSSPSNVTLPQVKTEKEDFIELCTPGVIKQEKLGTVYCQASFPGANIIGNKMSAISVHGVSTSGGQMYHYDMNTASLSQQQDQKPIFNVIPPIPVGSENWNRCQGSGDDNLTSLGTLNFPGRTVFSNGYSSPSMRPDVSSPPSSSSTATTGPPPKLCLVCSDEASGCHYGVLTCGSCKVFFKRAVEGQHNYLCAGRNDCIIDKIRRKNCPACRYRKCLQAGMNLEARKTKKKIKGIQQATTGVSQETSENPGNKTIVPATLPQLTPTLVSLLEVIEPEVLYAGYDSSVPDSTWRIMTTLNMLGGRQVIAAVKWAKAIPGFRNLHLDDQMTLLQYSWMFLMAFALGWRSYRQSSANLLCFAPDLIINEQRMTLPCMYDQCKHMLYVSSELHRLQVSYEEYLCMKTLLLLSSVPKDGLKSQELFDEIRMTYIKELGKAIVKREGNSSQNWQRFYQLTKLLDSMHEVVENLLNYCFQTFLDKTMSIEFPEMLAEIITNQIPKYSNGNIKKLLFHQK

[4] = molecular target: Glucocorticoid receptor (Homo sapiens) (UniProt P04150); assay: GR-EFC Redistribution (AID 451; calls by dose curve; further: potency means the concentration at half of the fitted maximal effect); details: CHO-K1 GR-EFC translocation, beta-gal luminescence, 2 h
Procedure, shortened: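 CHO-K1 cells stably expressing nuclear-localized β-gal enzyme acceptor and GR fused C-terminally to the enzyme donor fragment; ligand-driven nuclear translocation restores β-gal by complementation. Compounds titrated up to 46 uM final, 2 h at 37 °C; luminescence read.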

[5] = molecular target: Mitogen-activated protein kinase 10 (Mus musculus) (UniProt Q61831); assay: JNK3 AlphaScreen Assay (AID 530);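 further: kinase came from lysate of stimulated human HepG2 cells; signal reports phosphorylation of biotinylated GST-cJun 1-79 at Ser73 with 10 µM ATP; on the % scale 0 is the no-effect control and ±100 the full control effect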
Procedure, shortened: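 Phosphorylation of biotinylated GST-cJun(1-79) at Ser73 is measured by AlphaScreen proximity luminescence. Enzyme is JNK3 in HepG2 lysates activated with interleukin-1beta and tumor necrosis factor alpha; ATP is 10 uM final.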

[6] = molecular target: 3',5'-cyclic-AMP phosphodiesterase 4B (Homo sapiens) (UniProt Q07343); assay: qHTS Assay for Inhibitors of PDE-IV (AID 607; active means well fitted activation curve with a large enough effect in the main read-out, with a control signal flat, not every such curve was filed as active; further: % of control where 0% means no effect)
Sequence of 3',5'-cyclic-AMP phosphodiesterase 4B (Homo sapiens) (Q07343 whole entry, looked up): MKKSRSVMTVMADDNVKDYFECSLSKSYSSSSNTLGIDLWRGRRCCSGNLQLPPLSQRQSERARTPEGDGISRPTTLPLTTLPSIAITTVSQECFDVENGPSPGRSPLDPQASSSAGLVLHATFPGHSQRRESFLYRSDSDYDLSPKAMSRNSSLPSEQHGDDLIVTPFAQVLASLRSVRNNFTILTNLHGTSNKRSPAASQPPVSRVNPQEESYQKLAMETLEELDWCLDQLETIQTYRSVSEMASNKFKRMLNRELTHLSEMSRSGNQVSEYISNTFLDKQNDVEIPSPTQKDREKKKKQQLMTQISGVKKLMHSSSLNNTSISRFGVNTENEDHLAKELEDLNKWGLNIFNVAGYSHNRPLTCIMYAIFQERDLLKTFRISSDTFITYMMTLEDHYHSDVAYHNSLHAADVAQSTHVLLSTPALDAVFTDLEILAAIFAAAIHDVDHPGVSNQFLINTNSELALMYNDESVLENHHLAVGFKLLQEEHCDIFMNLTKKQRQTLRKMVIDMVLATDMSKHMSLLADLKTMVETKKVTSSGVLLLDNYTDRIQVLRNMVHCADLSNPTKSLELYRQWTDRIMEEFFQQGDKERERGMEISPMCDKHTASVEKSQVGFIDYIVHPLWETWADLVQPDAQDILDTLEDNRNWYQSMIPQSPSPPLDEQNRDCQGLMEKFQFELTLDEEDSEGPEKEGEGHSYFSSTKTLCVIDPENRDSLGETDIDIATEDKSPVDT
Procedure, shortened: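 The readout is membrane depolarisation from a cAMP-sensing CNG channel, detected with a potential dye at ex 535/em 590. Cells were HEK293-derived (endogenous PDE-IV) at 1000 cells/well, titrated up to 22.9 uM final.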

[7] = molecular target: Cytochrome P450 3A4 (Homo sapiens) (UniProt P08684); assay: qHTS Assay for Activators of Cytochrome P450 3A4 (AID 885; active means well fitted curve in the direction sought with a large enough effect; an effect the other way counts as inactive or inconclusive; further: nearly all actives have a fitted effect of over 65% in size)
Sequence of Cytochrome P450 3A4 (Homo sapiens) (P08684 whole entry, looked up): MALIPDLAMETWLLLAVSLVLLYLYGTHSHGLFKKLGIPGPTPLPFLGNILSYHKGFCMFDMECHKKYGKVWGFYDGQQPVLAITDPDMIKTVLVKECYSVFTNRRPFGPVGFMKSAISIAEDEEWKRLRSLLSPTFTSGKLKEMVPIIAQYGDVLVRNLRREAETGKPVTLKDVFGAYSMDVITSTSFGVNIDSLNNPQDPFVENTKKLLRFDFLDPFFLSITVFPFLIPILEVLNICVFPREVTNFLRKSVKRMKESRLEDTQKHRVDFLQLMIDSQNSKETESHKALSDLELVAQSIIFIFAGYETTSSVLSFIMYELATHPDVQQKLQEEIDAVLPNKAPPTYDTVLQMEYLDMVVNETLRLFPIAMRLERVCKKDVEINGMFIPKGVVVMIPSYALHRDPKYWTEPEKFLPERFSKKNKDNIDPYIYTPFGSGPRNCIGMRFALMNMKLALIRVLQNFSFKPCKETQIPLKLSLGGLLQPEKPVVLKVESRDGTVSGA
Procedure, shortened: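 Activators are scored by enhanced luminescence from CYP3A4 conversion of luciferin-PPXE (25uM, equal to KM) to luciferin, after 60 min at RT with an NADPH-regenerating system.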

[8] = qHTS Assay for Lipid Storage Modulators (AID 1519; calls by dose curve); details: Drosophila S3 cells, BODIPY lipid droplet/cell ratio, laser cytometry, cells loaded with oleic acid
Procedure, shortened: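 Cells seeded at 5,000 per well were treated with compounds over a concentration series and loaded with oleic acid (400 uM, as added). Lipid droplet fluorescence (488 nm excitation, 500-530 nm channel) was read by laser-scanning cytometry and normalized to 20 uM Triacsin C.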

[9] = molecular target: Ubiquitin carboxyl-terminal hydrolase 1 (Homo sapiens) (UniProt O94782); assay: Inhibitors of USP1/UAF1: Pilot qHTS (AID 504865; active means well fitted curve in the direction sought with a large enough effect; an effect the other way counts as inactive or inconclusive;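 further: rhodamine fluorescence freed from ubiquitin-rhodamine substrate followed over time; top concentration of the series differs between compounds; on the % scale 0 is the no-effect control and ±100 the full control effect; nearly all actives have a fitted effect of over 35% in size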)
Sequence of Ubiquitin carboxyl-terminal hydrolase 1 (Homo sapiens) (O94782 whole entry, looked up): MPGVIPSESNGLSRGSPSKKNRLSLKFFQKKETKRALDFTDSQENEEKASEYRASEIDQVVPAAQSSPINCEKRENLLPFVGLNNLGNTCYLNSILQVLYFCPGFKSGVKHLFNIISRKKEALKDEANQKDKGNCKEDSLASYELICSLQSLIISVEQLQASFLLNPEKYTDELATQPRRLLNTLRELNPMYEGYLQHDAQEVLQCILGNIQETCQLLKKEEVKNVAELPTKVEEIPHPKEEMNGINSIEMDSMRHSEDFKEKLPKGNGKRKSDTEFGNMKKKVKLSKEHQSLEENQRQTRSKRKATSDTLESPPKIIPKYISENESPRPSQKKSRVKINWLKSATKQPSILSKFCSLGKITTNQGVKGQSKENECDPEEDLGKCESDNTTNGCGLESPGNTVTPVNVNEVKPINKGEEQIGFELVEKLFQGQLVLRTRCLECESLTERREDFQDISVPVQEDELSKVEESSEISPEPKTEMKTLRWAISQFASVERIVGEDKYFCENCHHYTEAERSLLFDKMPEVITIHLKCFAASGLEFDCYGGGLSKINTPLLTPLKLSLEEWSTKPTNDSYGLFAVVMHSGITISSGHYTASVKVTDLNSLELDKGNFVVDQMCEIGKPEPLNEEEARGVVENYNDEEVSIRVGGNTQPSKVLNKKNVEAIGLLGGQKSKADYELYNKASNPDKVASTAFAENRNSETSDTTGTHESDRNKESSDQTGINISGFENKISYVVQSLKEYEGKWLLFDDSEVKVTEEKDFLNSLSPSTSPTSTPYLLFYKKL
Procedure, shortened: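 USP1/UAF1 complex (1nM) preincubated with compound 15 min at room temperature, then Ub-Rho substrate (150nM final) added. Fluorescence read kinetically at 480/540 nm, 6 reads every 60 seconds. Buffer: 50mM HEPES pH 7.8, 0.5mM EDTA, 0.1 mg/ml BSA, 1mM TCEP, 0.01% Tween-20.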

[10] = AP1 Signaling Pathway (AID 357); details: ME-180 (cervical carcinoma) AP-1-bla reporter, EGF-induced, beta-lactamase ratio, 5 h; at 7.69 µM (top of the series) unless noted;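 further: ME-180 reporter cells stimulated with EGF at its EC50 level; on the % scale 0 is the no-effect control and ±100 the full control effect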
Procedure, shortened: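 A ratiometric CCF4 readout (405 nm excitation; 460 and 530 nm emission) quantified AP-1-driven beta-lactamase in ME-180 cells after 5 h with compound and EC50 EGF; AC50 values were derived for activators and inhibitors.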

[11] = NFAT Signaling Pathway (AID 444); details: Jurkat NFAT-bla M1, carbachol, beta-lactamase ratio, 5 h;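 further: carbachol stimulus at about its EC50 of 1 µM final; on the % scale 0 is the no-effect control and ±100 the full control effect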
Procedure, shortened: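 Jurkat cells carrying an NFAT-driven β-lactamase reporter and co-transfected muscarinic M1 receptor were treated with compound plus carbachol (1 uM final, an EC50 level) for 5 h at 37 °C. CCF4 loading followed for 1 h at RT; 460/530 nm ratio gave %activity.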

[12] = molecular target: Luciferin 4-monooxygenase (Photinus pyralis) (UniProt P08659); assay: Biochemical firefly luciferase enzyme assay for NPC (AID 624030; active means well fitted curve in the direction sought with a large enough effect; an effect the other way counts as inactive or inconclusive;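 further: purified P. pyralis luciferase at 10 nM with luciferin and ATP substrate; 0% = DMSO and -100% = full luciferase inhibition by PTC124 control; nearly all actives have a fitted effect of over 70% in size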)
Sequence of Luciferin 4-monooxygenase (Photinus pyralis) (P08659 whole entry, looked up): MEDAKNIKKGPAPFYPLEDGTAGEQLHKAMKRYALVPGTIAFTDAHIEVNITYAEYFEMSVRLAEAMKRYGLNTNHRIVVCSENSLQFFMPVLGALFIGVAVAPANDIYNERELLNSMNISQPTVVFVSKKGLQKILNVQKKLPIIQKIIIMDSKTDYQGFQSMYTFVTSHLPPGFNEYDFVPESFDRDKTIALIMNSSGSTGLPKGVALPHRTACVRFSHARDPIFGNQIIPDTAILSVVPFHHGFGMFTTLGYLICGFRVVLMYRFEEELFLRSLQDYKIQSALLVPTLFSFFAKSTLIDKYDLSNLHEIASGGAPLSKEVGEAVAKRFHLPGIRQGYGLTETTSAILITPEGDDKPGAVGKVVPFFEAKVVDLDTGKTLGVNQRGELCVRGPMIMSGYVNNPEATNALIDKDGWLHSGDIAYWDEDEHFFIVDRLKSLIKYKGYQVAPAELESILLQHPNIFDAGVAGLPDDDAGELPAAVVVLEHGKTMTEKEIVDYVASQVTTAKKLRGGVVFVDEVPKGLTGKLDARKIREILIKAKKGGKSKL
Procedure, shortened: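 Counter-screen for direct inhibition of the luciferase enzyme by approved-drug library compounds, run at 10 nM enzyme in 50 mM Tris acetate (final). Luminescence was read within 5 min of enzyme-buffer addition and normalized to PTC124 versus DMSO (0%).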

[13] = qHTS profiling for inhibitors of Plasmodium falciparum proliferation (AID 504749; active means well fitted curve in the direction sought with a large enough effect; an effect the other way counts as inactive or inconclusive;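 further: 0% = DMSO vehicle and full inhibition = artemisinin control; nearly all actives have a fitted effect of over 60% in size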); details: P. falciparum in erythrocytes, SYBR Green DNA, 72 h, at 28.7 µM (top of the series)
Procedure, shortened: (§1)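 Quantitative HTS: compounds pinned into medium, infected erythrocytes added (0.3% parasitemia, 2.5% hematocrit), 72 h culture at 37 C under 5% CO2. Saponin/Triton lysis with SYBR Green I, overnight RT, then fluorescence read.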

ATS189 = assay: as above; details: P. falciparum in erythrocytes, SYBR Green DNA, 72 h; series mostly up to 12.8 µM
Procedure, shortened: as §1

CP201 = assay: as above; details: P. falciparum in erythrocytes, SYBR Green DNA, 72 h; series mostly up to 12.8 µM
Procedure, shortened: as §1

CP291 = assay: as above; details: P. falciparum in erythrocytes, SYBR Green DNA, 72 h; series mostly up to 12.8 µM
Procedure, shortened: as §1

DFO2036 = assay: as above; details: P. falciparum in erythrocytes, SYBR Green DNA, 72 h; series mostly up to 12.8 µM
Procedure, shortened: as §1

PC49 = assay: as above; details: P. falciparum in erythrocytes, SYBR Green DNA, 72 h; series mostly up to 12.8 µM
Procedure, shortened: as §1

TAB113 = assay: as above; details: P. falciparum in erythrocytes, SYBR Green DNA, 72 h; series mostly up to 12.8 µM
Procedure, shortened: as §1

[14] = measured here: cell count channel max response
[15] = measured here: lipid channel max response
[16] = at 7.69 µM (top of the series) unless noted

OCCN1CCN(CC/C=C2\c3ccccc3Sc3ccc(C(F)(F)F)cc32)CC1
-13.1%: max response [8, 14]
-14.8%: max response [8, 15]
inactive: activity, negative = inhibition ([2]; at 17.2 µM (top of the series)) 5.96% | activity, negative = inhibition ([2]; at 38 µM (top of the series)) -10.3% | Potency [3] > 46 µM and > 20.6 µM | Potency [4] > 46 µM and > 20.6 µM | Potency [5] | Potency [6] | Potency [7] | activity change, negative = inhibition ([8]; at 25.7 µM (top of the series)) -3.77% | Potency [9]
active: Potency [1] 7.94 µM and 5.01 µM

O=C(O)[C@H]1CCCN(CCC=C(c2ccccc2)c2ccccc2)C1
inactive and 31.6 µM (active): Potency [1]
-22.7%: max response [8, 14]
-26.7%: max response [8, 15]
inactive: activity change, negative = inhibition [10] 3.95% [at 38 µM] | activity change, negative = inhibition [11, 16] -15.6% [at 38 µM] | activity, negative = inhibition [2, 16] 26.3% [at 38 µM] | Potency [3] > 46 µM | Potency [4] > 46 µM | Potency [5] | Potency [6] | activity change, negative = inhibition ([8]; at 57.5 µM (top of the series)) -4.66%

C[C@H]1NC(=O)NC1=O
inactive: activity change, negative = inhibition [10] 18% [at 17.2 µM] and -9.42% [at 17.2 µM] | Potency [1] | activity change, negative = inhibition [11, 16] -10.2% [at 17.2 µM] and -1.97% [at 17.2 µM] | activity, negative = inhibition [2, 16] -29.7% [at 17.2 µM] and -2.24% [at 17.2 µM] | Potency [3] > 20.6 µM | Potency [4] > 20.6 µM | Potency [5] | Potency [6] | activity change, negative = inhibition ([8]; at 25.7 µM (top of the series)) -0.728% | Potency [9]
-2.21%: max response [8, 14]
-1.48%: max response [8, 15]

CN[C@@H](CC(C)C)C(=O)N[C@@H]1C(=O)N[C@H](CC(N)=O)C(=O)N[C@@H]2C(=O)N[C@H]3C(=O)N[C@H](C(=O)N[C@H](C(=O)O)c4cc(O)cc(O)c4-c4cc3ccc4O)[C@H](O)c3ccc(c(Cl)c3)Oc3cc2cc(c3O[C@H]2O[C@@H](CO)[C@@H](O)[C@@H](O)[C@@H]2O[C@@H]2C[C@](C)(N)[C@H](O)[C@H](C)O2)Oc2ccc(cc2Cl)[C@@H]1O
inactive: activity change, negative = inhibition [11, 16] -5.38% [at 17.2 µM] | activity, negative = inhibition [2, 16] 7.22% [at 17.2 µM] | Potency [3] > 20.6 µM | Potency [4] > 20.6 µM | Potency [5] | Potency [6] | activity change, negative = inhibition ([8]; at 25.7 µM (top of the series)) -2.11% | outcome [12] | activity, negative = inhibition ([13]; parasite line A) 3.64% | activity, negative = inhibition ([13]; parasite line B) 4.98% | Potency (ATS189) | Potency (CP201) | Potency (CP291) | Potency (DFO2036) | Potency (PC49) | Potency (TAB113)
5.45%: max response [8, 14]
3.37%: max response [8, 15]

CCCN[C@@H](C)C(=O)Nc1ccccc1C
11.7%: max response [8, 14]
11.2%: max response [8, 15]
inactive: Potency [1] | activity change, negative = inhibition ([11]; at 17.2 µM (top of the series)) -7.99% | activity change, negative = inhibition ([11]; at 38 µM (top of the series)) 0.91% | activity, negative = inhibition ([2]; at 17.2 µM (top of the series)) -2.53% | activity, negative = inhibition ([2]; at 38 µM (top of the series)) -11.1% | Potency [3] > 46 µM and > 20.6 µM | Potency [4] > 46 µM and > 20.6 µM | Potency [5] | Potency [6] | activity change, negative = inhibition ([8]; at 25.7 µM (top of the series)) -0.0308% | Potency [9] | outcome [12] | activity, negative = inhibition ([13]; parasite line A) 7.59% | activity, negative = inhibition ([13]; parasite line B) 9.71% | Potency (ATS189) | Potency (CP201) | Potency (CP291) | Potency (DFO2036) | Potency (PC49) | Potency (TAB113)

CC(=O)Oc1cc(OC(C)=O)c2c(c1)OC(c1ccc(OC(C)=O)c(OC(C)=O)c1)C(OC(C)=O)C2 (stereo not given)
0.329% and -6.77%: max response [8, 14]
inactive: Potency [7] | activity change, negative = inhibition ([8]; at 57.5 µM (top of the series)) 6.42% and -10.2% | Potency [9]
6.69% and -15%: max response [8, 15]
